From PubChem
CSC inhib: blocks cancer stem cells; inhibition, % at 7.5 µM; cancer stem cell-like cells viability, luminescence; hit rate 1.1% among 300,000; in the data active = inhibition above about 75%; inconclusive = no clear call, values can overlap the other calls; tested in HMLE shEcad cells
Beta cell apopt: blocks beta cell apoptosis; INS-1E cytokine-induced death, ATP luminescence, 48 h; percent of positive-control rescue, neutral wells zero; protection from apoptosis, % (test concentration not listed); hit rate 0.8% among 300,000; AID 435005;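 active = Every replicate reaches about 75%, or at least half do and their mean reaches it too, limit read from the data; inconclusive = At least half of replicates reach the limit but their mean does not; inactive = Under half of replicates reach the limit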;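 also: higher means more ATP so stronger rescue from cytokine killing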
Mdm2 MdmX PPI: disrupts the human Mdm2-MdmX interaction; AID 485346; SaOS-2 split-luciferase Mdm2/MdmX complementation, luminescence; O15151+Q00987; hit rate 3% among 330,000; inhibition, % at 8 µM;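 active = inhibition of at least 50% at 8 µM in the primary screen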
Target sequence (O15151 whole entry, looked up): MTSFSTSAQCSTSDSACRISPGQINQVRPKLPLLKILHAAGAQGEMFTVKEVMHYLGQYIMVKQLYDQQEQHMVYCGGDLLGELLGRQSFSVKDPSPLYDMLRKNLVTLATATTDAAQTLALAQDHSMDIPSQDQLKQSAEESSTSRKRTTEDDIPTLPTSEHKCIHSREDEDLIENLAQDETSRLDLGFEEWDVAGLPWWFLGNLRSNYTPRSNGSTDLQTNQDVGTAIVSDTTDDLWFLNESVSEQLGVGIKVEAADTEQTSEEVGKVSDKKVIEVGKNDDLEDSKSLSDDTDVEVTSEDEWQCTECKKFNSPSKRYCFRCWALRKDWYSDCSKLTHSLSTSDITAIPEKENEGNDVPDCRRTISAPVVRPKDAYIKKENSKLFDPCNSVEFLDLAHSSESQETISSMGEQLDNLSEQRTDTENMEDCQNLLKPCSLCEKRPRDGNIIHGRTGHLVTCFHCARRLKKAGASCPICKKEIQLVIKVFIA
Target sequence (Q00987 whole entry, looked up): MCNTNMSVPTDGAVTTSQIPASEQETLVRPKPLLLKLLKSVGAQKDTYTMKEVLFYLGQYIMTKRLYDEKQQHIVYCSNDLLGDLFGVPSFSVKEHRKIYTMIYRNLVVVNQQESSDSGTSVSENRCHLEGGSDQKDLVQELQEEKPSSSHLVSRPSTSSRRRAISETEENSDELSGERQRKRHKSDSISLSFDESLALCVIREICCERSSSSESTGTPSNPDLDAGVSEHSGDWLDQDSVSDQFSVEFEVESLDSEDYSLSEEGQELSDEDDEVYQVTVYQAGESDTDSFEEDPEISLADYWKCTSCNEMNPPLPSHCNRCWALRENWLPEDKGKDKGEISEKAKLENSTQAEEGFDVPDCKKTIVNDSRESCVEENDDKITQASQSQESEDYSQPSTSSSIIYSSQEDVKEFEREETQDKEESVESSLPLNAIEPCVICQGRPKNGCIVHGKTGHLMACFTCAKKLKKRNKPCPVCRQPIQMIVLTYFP
NR3A LBD binder: modulates the human NR3A ligand-binding domain. NR3A LBD differential scanning fluorimetry, Tm shift; 0% = protein alone, 100% = glycine-bound protein. Tm shift relative to glycine control, % at 25 µM. hit rate 2.5% among 340,000. AID 1259313;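 active = melting temperature shift of at least 10% of the positive control shift, at one fixed dose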
MPTP inh: blocks calcium-induced mitochondrial swelling; isolated mouse mitochondria, Ca2+ swelling absorbance, 30 min; hit rate 1.4% among 360,000; AID 602449; inhibition, % at 10 µM;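 active = inhibition of 50% or more, scaled per plate between neutral and stimulator controls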
Gli-Sufu block: Gli-Sufu pathway antagonism. Sufu-KO-LIGHT fibroblasts, Gli luciferase reporter luminescence. inhibition, % at 5 µM. hit rate 0.74% among 340,000. AID 588413;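 active = inhibition above about 55%, limit read from the data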
Large screens that a line does not name were inactive. An excerpt weighted towards active compounds, which were near 6.6% of everything screened.

Cc1ccccc1-c1nc(-c2ccc(NC(=O)c3ccc(Br)o3)cc2)no1	NR3A LBD binder 29
O=C(CSc1nnc(COc2ccc(Cl)cc2)o1)Nc1nccs1	none (no result: CSC inhib, Beta cell apopt, Mdm2 MdmX PPI, NR3A LBD binder, Gli-Sufu block)
CC1O[C@@H](OC2C(O)C(O)C(CO)O[C@H]2OC2C[C@]3(C)C(CC(O)C4[C@@H]([C@]5(C)CC[C@@H](C(C)(C)O)O5)CC[C@]43C)[C@@]3(C)CCC(O)C(C)(C)C23)C(O)C(O)C1O (stereo partly specified)	none
O=C1N=c2ccccc2=C1c1sc(=S)n(NC(=O)c2cccc(O)c2)c1O	none (no result: CSC inhib, Beta cell apopt, Mdm2 MdmX PPI)
CC(C)(C)c1ccc(NC(=O)CSc2nnc(-c3n[nH]c4ccccc34)o2)cc1	NR3A LBD binder 175
COc1ccc(N/C=C(\C(C)=O)c2ccc(OC)c(OC)c2)cc1OC	none
O=S(=O)(N/N=C/c1ccc(Cl)cc1)c1ccc(Cc2ncc(C(F)(F)F)cc2Cl)s1	NR3A LBD binder 29
Cc1ccc(S(=O)(=O)N2C[C@H]3C(=O)C[C@@H](c4ccccc4)N(S(=O)(=O)c4ccc(C)cc4)[C@H]3C[C@H]2c2cccc(C)c2)cc1	none (no result: CSC inhib, Beta cell apopt, Mdm2 MdmX PPI, NR3A LBD binder, Gli-Sufu block)
Cc1ccc(NC(=O)/C(C#N)=C/c2ccsc2)c(C)c1	NR3A LBD binder 12
O=C(COC(=O)CCCCCN=C1NS(=O)(=O)c2ccccc21)Nc1ccc(Cl)c(Cl)c1	NR3A LBD binder 22.5
O=C(Nc1ccncc1)c1ccc2c(c1)S(=O)(=O)c1ccccc1C2=O	none
CC1(C)Oc2ccc3ccc(=O)oc3c2C(/C=N/O)=C1Cl	none
CCn1cc(/C=N/NC(=O)c2cc3c(ccc4ccccc43)o2)c2ccccc21	NR3A LBD binder 26
COc1ccc(-c2cc(C(=O)N3CC4(C)CC3CC(C)(C)C4)no2)cc1OC (stereo unspecified)	CSC inhib 83
CCCCCCn1c(O)c(/C=C2\C=NN=C2c2ccccc2)sc1=S	NR3A LBD binder 35
CCC(C)(C)NC(=O)CN(C(=O)C(=O)Nc1ccc2c(c1)OCCO2)N1CCOCC1	none (no result: CSC inhib)
O=C(NN=Cc1ccc2c(c1)OCO2)c1ccncc1	NR3A LBD binder 25 (no result: CSC inhib, Beta cell apopt, Mdm2 MdmX PPI)
CCOc1ccc(CNC(=S)N/N=C\c2ccc([N+](=O)[O-])cc2)cc1	NR3A LBD binder 24
CC(=O)Nc1ccc(S(=O)(=O)Nc2nc3ccccc3nc2-n2ccc(=NC(=O)c3ccc(F)cc3)cc2)cc1	NR3A LBD binder 36 (no result: CSC inhib)
O=C(Nc1ccc2nc(-c3ccc(Br)o3)[nH]c2c1)c1ccco1	NR3A LBD binder 10
O=C(Nc1nnc(CSCc2ccc(Cl)cc2)s1)c1cccc([N+](=O)[O-])c1	NR3A LBD binder 19
C=CSc1sc(Cl)c(N(CC)CC)c1[N+](=O)[O-]	none
CCCc1c(-c2ccc(O)cc2)nn(-c2ccc(O)cc2)c1-c1ccc(O)cc1	CSC inhib 83.8
Cc1ccc(Nc2nnc(SCC(=O)Nc3cccc(S(=O)(=O)N4CCCCC4)c3)s2)cc1	NR3A LBD binder 18
Cc1ccc(NC(=O)c2ccc(Cl)c(S(=O)(=O)N3CCCC3)c2)nc1	none
CCOCCC(=O)Nc1ccc2c(c1)c(=O)n(C)n2C/C=C/c1ccccc1	none (no result: CSC inhib, Beta cell apopt, Mdm2 MdmX PPI, NR3A LBD binder, Gli-Sufu block)
S=C1NC2(CCCCC2)Nc2ccccc21	NR3A LBD binder 12
Cc1nc(N2CCCCC2)c2c(C)c(C(=O)Nc3ccccc3C(F)(F)F)sc2n1	CSC inhib 77.1
Cc1noc(C)c1COc1ccccc1C(=O)NC(C)c1ccc(Cl)cc1 (stereo unspecified)	none (no result: CSC inhib)
C/C(=N\NC(=O)c1nnn(-c2nonc2N)c1CSc1ccccc1)c1ccco1	none
COc1ccc(NS(=O)(=O)c2ccc(OC)c(NC(=O)CCC3CCCCC3)c2)cc1	NR3A LBD binder 22
CCn1c(O)c(/C=C2\C=NN=C2c2ccccc2)sc1=S	none
CC(C)CN(C(=O)c1cc(=O)[nH]c2ccccc12)c1c(N)n(Cc2ccccc2)c(=O)[nH]c1=O	NR3A LBD binder 11
COc1ccccc1Nc1nc(C)c(C(=O)Nc2ccccc2)s1	NR3A LBD binder 25
Cc1ccc(C)c(N2CCN(C(=O)c3ccc(N4CCOCC4)c([N+](=O)[O-])c3)CC2)c1	none
C#CCN(C[C@H]1[C@H](OC(=O)NCc2ccc(OC)c(OC)c2)[C@H](OC(=O)NCc2ccc(OC)c(OC)c2)C[C@@H](C(=O)OC)[C@H]1C(=O)OC)S(=O)(=O)c1ccc(C)cc1	none (no result: CSC inhib, Beta cell apopt, Mdm2 MdmX PPI, NR3A LBD binder, Gli-Sufu block)
O=C(COc1ccc(Cl)cc1Cl)N1CCNC1=O	none (no result: CSC inhib)
Cc1ccc(NC(=O)COC(=O)CC2CCCC2)cc1F	none
CCCc1c(C)nn(C(=O)/C(C#N)=N/Nc2ccccc2[N+](=O)[O-])c1C	NR3A LBD binder 14.6
CCOc1cc(/C=N/NC(=O)c2cc3c(ccc4ccccc43)o2)ccc1O	NR3A LBD binder 28
C#CCOCCOCCOCCNc1nc(N2CCN(C(=O)CCCCCCCCCCNC(=O)[C@H](CO)n3cc(CCCCCN)nn3)CC2)nc(N2CCN(C(=O)CCCCCCCCCCNC(=O)[C@H](CCCN=C(N)N)n3cc(C[C@@H](C)CC)nn3)CC2)n1	Beta cell apopt 89 (no result: NR3A LBD binder, MPTP inh, Gli-Sufu block)
